Assay outcomes as filed in PubChem BioAssay.
A selection: hits, their analogues and other compounds. The true share with any hit is near 1.6%.
KCNQ2 pot: enhances the rat KCNQ2 potassium channel | 310,000 tested, 0.54% active | B-score at 10 µM | CHO-K1 KCNQ2, FluxOR thallium flux fluorescence; hits give high values | AID 2239 | O88943;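 active means fluorescence ratio B-score at least 3 SD of library B-scores, with initial fluorescence B-score within 3 of them, cut at about 5.3 in these data; same plate scores as AID 2156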;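 further: B-score of peak minus minimum over baseline fluorescence ratio after K+ and Tl+ stimulus; positive B-score means potentiation of KCNQ2 with more thallium influx and brighter signal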
Target sequence (O88943 whole entry, looked up): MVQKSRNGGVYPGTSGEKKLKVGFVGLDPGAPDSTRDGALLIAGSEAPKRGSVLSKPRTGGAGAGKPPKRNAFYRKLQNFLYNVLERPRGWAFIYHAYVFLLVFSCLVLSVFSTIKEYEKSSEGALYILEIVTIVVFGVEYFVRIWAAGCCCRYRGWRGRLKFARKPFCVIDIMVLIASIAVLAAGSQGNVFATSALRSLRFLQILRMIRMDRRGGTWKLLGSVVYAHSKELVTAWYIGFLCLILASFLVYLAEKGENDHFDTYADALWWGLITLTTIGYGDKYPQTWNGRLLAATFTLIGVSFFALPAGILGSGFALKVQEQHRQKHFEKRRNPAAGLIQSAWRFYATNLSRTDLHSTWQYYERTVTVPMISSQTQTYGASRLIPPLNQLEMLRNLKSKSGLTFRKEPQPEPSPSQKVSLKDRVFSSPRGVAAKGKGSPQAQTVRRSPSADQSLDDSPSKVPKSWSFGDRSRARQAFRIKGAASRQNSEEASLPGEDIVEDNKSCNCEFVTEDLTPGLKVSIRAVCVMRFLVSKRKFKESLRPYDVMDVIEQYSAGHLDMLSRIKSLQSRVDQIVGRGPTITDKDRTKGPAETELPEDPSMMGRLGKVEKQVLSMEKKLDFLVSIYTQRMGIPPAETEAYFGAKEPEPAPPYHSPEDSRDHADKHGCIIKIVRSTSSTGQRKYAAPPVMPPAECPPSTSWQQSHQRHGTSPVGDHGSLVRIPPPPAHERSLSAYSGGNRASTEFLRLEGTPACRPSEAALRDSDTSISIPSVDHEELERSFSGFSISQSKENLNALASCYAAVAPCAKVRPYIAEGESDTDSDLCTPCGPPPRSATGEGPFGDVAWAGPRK
KCNQ2 inh: inhibitors of rat KCNQ2 potassium channel; CHO-K1 KCNQ2, FluxOR thallium flux, 20 min; hits give low values; B-score at 10 µM; 310,000 tested, 1.1% active;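 active means fluorescence ratio B-score at most minus 3 library SDs, with starting brightness B-score within 2 library SDs, cut at about -5.5 in these data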
* = called active by the depositor; i = inactive; · = not tested or not shown.

SMILES	KCNQ2 pot	KCNQ2 inh
CC1CCN(c2c([N+](=O)[O-])nn(-c3ccc4c(c3)OCCO4)[n+]2[O-])CC1	-5.6	-5.6*
CC(C)CC(COCc1ccc(F)cc1)N1CCN(C(=O)c2cccc(C(F)(F)F)c2)CCC1=O (stereo not given)	-6.1	-6.1*
Cc1ccc(S(=O)(=O)N(C)CC(O)Cn2c3ccccc3c3ccccc32)cc1 (stereo not given)	·	i
COc1ccc(C(C)NC(=S)NC2CCCC2)cc1OC (stereo not given)	0.16	i
C=CCn1c(=O)c(C(=O)NCc2ccc(Cl)cc2)c(O)c2ccccc21	-6	-6*
CCOC(=O)C1=C(c2ccccc2)NC(SCC(=O)Nc2cccc(C)c2)=C(C#N)C1c1ccco1 (stereo not given)	0.16	i
CCOc1ccc(-c2nc(C#N)c(N3CCOCC3)o2)cc1	1.4	i
Cc1ccccc1OCC(O)CNC1CCC(NCC(O)COc2ccccc2C)CC1 (stereo not given)	-7.7	-7.7*
NC(=O)c1nsc(C(=O)N(Cc2cccnc2)C(C(=O)NCc2ccc(F)cc2)c2ccc(F)cc2)c1N (stereo not given)	1.7	i
Cc1noc(C)c1COc1cccc(C(=O)OCC(=O)NCCN2C(=O)CSC2=O)c1	8.3*	i
COc1ccc(S(=O)(=O)N2CCN(C/C=C/c3ccccc3)CC2)cc1F	·	i
CCc1cccc(NC(=O)Cn2cc(C=O)c3ccccc32)c1	2.6	i
CC(C)Cn1cc(C(=O)N2CCN(c3ccccn3)CC2)c2c3ccccc3n(C)c2c1=O	-5.7	-5.7*
CSCc1ccc(C(=O)NC2CC(C)(C)Cc3c2cnn3-c2ccc(F)cc2)o1 (stereo not given)	·	i
COc1ccc(CC(=O)N/N=C(\C)c2cccc(NC(=O)C3CC3)c2)cc1	2.9	i
Cc1cc(NC(=O)CSCC(=O)Nc2nc3ccccc3[nH]2)no1	·	i
Cc1nc(NC(=O)c2cccc(Cl)c2)sc1C(=O)N1CCCCC1	-7.5	-7.5*
Cc1cc(C(=O)NC2CCCc3c2cnn3-c2ccc(C(C)(C)C)cc2)n[nH]1 (stereo not given)	1	i
O=S(=O)(Nc1ccc(Br)cn1)c1ccc(Cl)s1	0.68	i
c1ccc(Nc2nc(-c3ccccn3)cs2)cc1	0.81	i
Cc1c(NS(=O)(=O)c2ccc(N(C)C3CCCCC3)c([N+](=O)[O-])c2)c(=O)n(-c2ccccc2)n1C	0.27	i
O=C(CSc1nnc(SCc2ccc(Cl)cc2)s1)N/N=C/c1c(Cl)cccc1Cl	5.4*	i
CCN(Cc1ccccc1)C(c1ccccn1)c1nnnn1C(C)(C)CC (stereo not given)	·	i
Cc1ccc(Cl)cc1N1CCN(C(=O)C(C)n2ncn3cccc3c2=O)CC1 (stereo not given)	-5.8	-5.8*
N#C/C(=C\c1c(Oc2ccccc2F)nc2ccccn2c1=O)C(=O)NC1CCS(=O)(=O)C1 (stereo not given)	·	i
SMILES	KCNQ2 pot	KCNQ2 inh
O=C(NCC1CCCN(Cc2ccc3c(c2)OCCO3)C1)c1ccc2c(c1)OCO2 (stereo not given)	0.77	i
CCOc1ccc(N2CC(C(=O)Nc3ccccc3C(=O)NC3CC3)CC2=O)cc1 (stereo not given)	0.08	i
O=C(O)c1cc(-c2ccc(-c3c(-c4ccc5c(c4)OCO5)noc3-c3ccsc3)cc2)nc2ccccc12	·	i
Cn1c(N)c(S(=O)(=O)N2CCCC2)c(=O)n(C)c1=O	·	i
O=C(OCN1C(=O)c2ccccc2C1=O)c1cccc(OC(F)F)c1	·	i
O=C(CCC(=O)c1ccccc1)Nc1ccccc1OC(F)F	·	i
COc1c(CC=C(C)C)cc(C2CC(=O)c3c(O)cc(O)cc3O2)cc1CC=C(C)C (stereo not given)	-5.6	-5.6*
C=CCn1c(O)c(N=NC(=S)Nc2cccc(OC)c2)c2ccccc21	12*	i
COc1ccc(C(=S)N2CCOCC2)cc1OS(=O)(=O)c1ccccc1[N+](=O)[O-]	-6.7	-6.7*
CCCN(CC1CC1)c1nc(C)nc(Nc2c(Cl)cc(Cl)cc2Cl)c1Cl	-5.6	-5.6*
CCCN(CC1CC1)C(=O)COc1ccccc1C(=O)NCc1ccccc1	-7.7	-7.7*
CCN1CC(CN(C)Cc2nc(-c3ccc(OC)c4ccccc34)oc2C)CC1=O (stereo not given)	0.49	i
O=C1c2cccc(OCc3ccc(F)cc3)c2CCN1Cc1ccccc1	-6.5	-6.5*
C/C(=N\Nc1ccc(Cl)c(C(=O)O)c1)c1ccc(N2CCOCC2)cc1	·	i
Cc1noc(C)c1COc1ccc(C(=O)OCc2nnc(-c3ccc(Cl)cc3)o2)cc1	-7.6	-7.6*
COc1ccc(C)cc1S(=O)(=O)N(CC(=O)Nc1cccc([N+](=O)[O-])c1)c1ccccc1	0.79	i
O=C(O)c1oc2ccccc2c1CSc1ccc(Cl)cc1	2.9	i
CCOC(=O)C1(CCc2ccccc2)CCN(Cc2cccc3nccnc23)CC1	-5.9	-5.9*
N=c1c(S(=O)(=O)c2ccc(Br)cc2)cc2c(=O)n3ccccc3nc2n1C1CCCCC1	·	i
CCc1nc(SCC(N)=O)c2c(=O)n(C)c(=O)n(C)c2n1	0.95	i
Cc1onc(-c2ccccc2)c1C(=O)Nc1ccccc1NC(=O)c1c(-c2ccccc2)noc1C	·	i
COc1cc(CNCc2ccccn2)ccc1OCc1ccc(Cl)c(Cl)c1	-5.9	-5.9*
COc1ccc(-c2nc(CS(=O)(=O)CC(=O)NCCCN3CCN(C)CC3)c(C)o2)cc1	0.42	i
CCN1CCN(C(=O)c2ccc3c(c2)c(C)c(C)n3Cc2ccccc2)CC1	·	i
COc1ccc(-c2csc(NC(=O)C3CSC4(C)CCC(=O)N34)n2)c(OC)c1 (stereo not given)	1	i
SMILES	KCNQ2 pot	KCNQ2 inh
COc1cc(C(=O)NCC(=O)NC(C)CCc2ccccc2)cc(OC)c1OC (stereo not given)	·	i
CC1=C(C(=O)OC2CCCCCC2)C(c2ccc(C)o2)C2=C(CCCC2=O)N1 (stereo not given)	0.82	i
Cn1c(SCC(=O)Nc2ccc(Cl)cc2F)nnc1-c1ccco1	-5.8	-5.8*
COc1cccc(-c2nc(CS(=O)(=O)CC(=O)Nc3ccccc3Br)c(C)o2)c1	·	i
COc1cccc(C2=Nn3c(nnc3-c3ccccc3O)SC2)c1	·	i
CCOCCCN(Cc1ccco1)S(=O)(=O)c1csc(C(N)=O)c1	·	i
Cc1ccc(NCc2nc3ccccc3n2C)c(C)c1	-6.6	-6.6*
CCOC(=O)C1=C(N)Oc2ccc3ccccc3c2C1c1ccc(O)c(OC)c1 (stereo not given)	·	i
Cc1cc(=O)[nH]c2ccccc12	·	i
C=CCN(c1cccc(C(F)(F)F)c1)S(=O)(=O)c1cccc(C(=O)OCC(=O)NC)c1	1.6	i
CCC1(c2ccccc2)NC(=O)N(CC(=O)Nc2cc(S(=O)(=O)N3CCCCCC3)ccc2OC)C1=O (stereo not given)	0.42	i
CCCCCNC(=O)Cc1ccc(S(=O)(=O)N2CCOCC2)s1	0.12	i
CCCCn1c(=NC(=O)c2ccco2)c(C(=O)OCC)cc2c(=O)n3cccc(C)c3nc21	2	i
O=S(=O)(Nc1ccc(S(=O)(=O)Nc2ncccn2)cc1)c1ccc(Cl)cc1	0.49	i
N=C1c2ccccc2CN1NC(=O)CC12CC3CC(CC(C3)C1)C2	18*	i
Fc1cccc(-n2cc(-c3ccccc3)c3c(=S)nc[nH]c32)c1	2.8	i
C=CCn1c(Cc2csc(N)n2)nnc1SCC(=O)Nc1ccccc1C(F)(F)F	0.52	i
O=C(NC(=S)NCc1ccccc1)c1ccc2c(c1)OCO2	1.4	i
C=CCOc1c(CNc2ccc(S(N)(=O)=O)cc2)cccc1OC	1.4	i
